Holding throughout (test): NCI-60 one-dose screen, 48 h (100 = growth as untreated, 0 = no growth, -100 = all killed)
What all share (details): 10 µM unless noted

For test [1], the system named is T-47D breast.
The test system of test [2] is BT-549 breast.
For test [3], the system named is MDA-MB-435 melanoma.
The subject of test [4] is SW-620 colon.
Test [5] relates to MCF7 breast.
Test [6] deals with HCT-116 colon.
The subject of test [7] is HCC-2998 colon.
Test [8] has as its system KM12 colon.

Compounds without any hit were thinned out: in the full panel of roughly 83,000, 20% have a hit.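 Method: cells in 96-well plates; compound added at one concentration; 48 h incubation; percent growth measured; values under 10 scored active.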 Values without a mark were called inactive. Activity calls are given as the source filed them.

Turning to `Nc1ccc(N(O)/C=C2\C=CC=CC2=O)cc1N`, the growth in test [1] was 78.8%; in test [2] it was 103%; in test [3], 97.7%; in test [4] it was 105%; in test [5], 115%; in test [6], 85.1%. Also, the growth in test [7] was 93.4%; in test [8], 83.3%.

Turning to `COc1cc(C2CC(c3cccc(Nc4ccnc5cc(Cl)ccc45)c3)=NN2c2ccccc2)cc(OC)c1OC` (configuration not stated), the growth in test [1] was 42.9%; in test [2], 88.6%; in test [3], 24.4%; in test [4], 37.8%; in test [5], 60.6%; in test [6], 64.8%. In addition, the growth in test [7] is 91.8%; in test [8] it was 40.7%.

As to `COc1ccc(-c2nsc3c2NC(=O)CC3c2ccc3c(c2)OCO3)cc1` (configuration not stated), the growth is 33.2% in test [1]; 53.6% in test [2]; -38.5% (active) in test [3]; 24.9% in test [4]; 22.7% in test [5]; 28.6% in test [6]. For the same compound, the growth in test [7] was 39.4%; in test [8], 31.2%.

For `O=C1C=CC(=O)N1c1cccc(N2C(=O)C=CC2=O)c1`, the growth is -13.6% (active) in test [1]; 113% in test [2]; 103% in test [3]; 4.72% (active) in test [4]; 65.9% in test [5]; 24.7% in test [6]. The growth in test [7] was 130%; in test [8] it was 122%.

For `Fc1ccc2c(CN3CCO[C@H](COc4cccc(Cl)c4)C3)c[nH]c2c1`, the growth was 37.5% in test [1]; 57.7% in test [2]; 50% in test [3]; 59.7% in test [4]; 20.3% in test [5]; 28.8% in test [6]. The growth was 96.9% in test [7] and 38.9% in test [8].

Regarding `COc1cc(/C=C/C(=O)c2ccc(NC(=O)CSc3nnc(-c4ccc(Cl)cc4)n3-c3ccccc3)cc2)cc(OC)c1OC`, the growth in test [1] was 47.5%; in test [2], 59.6%; in test [3], 64.4%; in test [4], 68.2%; in test [5], 20.8%; in test [6], 7.2% (active). Further, the growth in test [7] is 76.2%; in test [8] it was 67.9%.

On to `CCCCCCCCCCCCCCC(C(=O)OCC)C(=O)OCC`, for which the growth in test [1] is 101%; in test [2] it was 104%; in test [3], 96.1%; in test [4], 107%; in test [5], 98.5%; in test [6] it was 109%. For the same compound, the growth in test [7] was 106%; in test [8], 108%.

With `CSC1=NC(=Nc2c(C)cccc2C)C2(CCC(C(C)(C)C)CC2)N1c1ccc(Cl)cc1` (configuration not stated), the growth is 89.9% in test [1]; 81.4% in test [2]; 36.5% in test [3]; 28.6% in test [4]; 43% in test [5]; 22.4% in test [6]. The growth in test [7] is 44.3%; in test [8] it was 39.9%.

Regarding `COc1c(B(O)O)cccc1-c1nc2ccc3[nH]ncc3c2c2c1CCCC2`, the growth is 39.2% in test [1]; 7.15% (active) in test [2]; 38.4% in test [3]; 8.47% (active) in test [4]; 2.24% (active) in test [5]; 6% (active) in test [6]. Further, the growth in test [7] is 53.3%; in test [8] it was 1.71% (active).

`O=C(/C=C/c1cn(-c2ccccc2)nc1-c1cccc(Nc2ccnc3cc(Cl)ccc23)c1)c1ccc2c(c1)OCO2`: the growth in test [1] was 93.3%; in test [2], 100%; in test [3], 69.6%; in test [4], 95.9%; in test [5], 81.1%; in test [6], 83.8%. Moreover, the growth in test [7] is 102%; in test [8], 94.1%.

For `O=C(Nc1cccc(Cl)c1)Nc1cc(C(F)(F)F)ccc1Cl`, the growth in test [1] is 5.15% (active); in test [2] it was 25.8%; in test [3] it was 8.14% (active); in test [4] it was -16.1% (active); in test [5] it was 16.1%; in test [6], -13.3% (active). Also, the growth is 13.2% in test [7] and -45.1% (active) in test [8].

Consider `C#CCNC(=S)N/N=C(\C)c1ccccn1`, for which the growth in test [1] is 24.1%; in test [2], -2.53% (active); in test [3], 33.1%; in test [4], 34.3%; in test [5] it was 4.54% (active); in test [6] it was 1.22% (active). Also, the growth in test [7] was 35.1%; in test [8] it was 23.5%.

With `O=c1cc(N2CCOCC2)oc2c(-c3ccc4c(c3)OCCO4)csc12`, the growth is -15% (active) in test [1]; 5.39% (active) in test [2]; 14.7% in test [3]; 37.6% in test [4]; 7.92% (active) in test [5]; 14.4% in test [6]. Further, the growth was 33.2% in test [7] and 31.7% in test [8].

For `CS(=O)(=O)Nc1cc(-c2cc3ncc(C#N)c(Nc4ccc(Oc5ccccc5)c(Cl)c4)c3s2)cnc1Cl`, the growth in test [1] was 15.8%; in test [2] it was 51%; in test [3], 67.4%; in test [4], 48%; in test [5], 26.5%; in test [6], 45.1%. Moreover, the growth in test [7] was 64.5%; in test [8], 56.8%.

In the case of `N=c1n(Cc2ccccc2)c(N)cc(=O)n1Cc1ccccc1`, the growth in test [1] is 26.7%; in test [2], 3.02% (active); in test [3], 37.2%; in test [4], 20.7%; in test [5], 23.4%; in test [6] it was 8.12% (active). The growth in test [7] is 67.4%; in test [8], 39.2%.

Turning to `CC(=O)c1ccc(-n2c(-c3cc(-c4ccsc4)n[nH]3)n[nH]c2=S)cc1`, the growth in test [1] is 103%; in test [2], 95.3%; in test [3], 106%; in test [4] it was 94%; in test [5], 90.4%; in test [6], 98.1%. Besides, the growth in test [7] was 99%; in test [8], 100%.

Consider `CCCCCCCCCCCCCCCc1cc(O)ccc1[N+](=O)[O-]`, for which the growth in test [1] was 61.2%; in test [2], 76.4%; in test [3], 96.8%; in test [4], 93.1%; in test [5] it was 66%; in test [6] it was 64.7%. Moreover, the growth in test [7] was 104%; in test [8] it was 89.3%.

For the compound `CN1CCN(c2ccc(N3Cc4ccccc4OC4=C3C(=O)c3c(O)ccc(O)c3C4=O)cn2)CC1`, the growth in test [1] is -32.7% (active); in test [2] it was -78.8% (active); in test [3], 0.932% (active); in test [4], -61.1% (active); in test [5], -39.2% (active); in test [6], -80.9% (active). The growth in test [7] is -65.8% (active); in test [8], -53.2% (active).

As for `COc1ccc(/C=C/C(=O)c2ccc(NC(=O)CSc3nnc(-c4ccc(Cl)cc4)n3-c3ccccc3)cc2)cc1`, the growth was 77.2% in test [1]; 93% in test [2]; 94.4% in test [3]; 110% in test [4]; 70.3% in test [5]; 36.4% in test [6]. Also, the growth was 103% in test [7] and 94.5% in test [8].

For the compound `CCN(CC)CCCC(C)Nc1cnc(C(=O)Nc2cc(C)cc3cccnc23)cn1` (configuration not stated), the growth in test [1] is 32.6%; in test [2], 93.3%; in test [3], 83.7%; in test [4] it was 75.3%; in test [5], 57.3%; in test [6] it was 18%. The growth in test [7] was 89.8%; in test [8] it was 97.9%.

Turning to `Cc1nc2ccc(Nc3nc(Cl)nc(N4CCOCC4)n3)cc2n1Cc1ccccc1`, the growth in test [1] is 40.6%; in test [2] it was 83.7%; in test [3], 110%; in test [4] it was 70.4%; in test [5] it was 64.7%; in test [6], 81.2%. Also, the values for the growth in test [7] and in test [8] were 0.667% (active) and 95.8%, respectively.

On to `COc1c(-c2cc(-c3ccc(C)o3)[nH]c(=O)n2)c(O)cc2occc12`, for which the growth in test [1] is 45.5%; in test [2], 54%; in test [3], -38.6% (active); in test [4], 22.3%; in test [5], 28.1%; in test [6], 42.8%. Besides, the growth in test [7] is 92.1%; in test [8], 36.1%.

For the compound `COc1ccc(/C=C2\Cc3c(Br)cccc3C2=O)c(OC)c1`, the growth in test [1] was 77.3%; in test [2], 69.6%; in test [3], 7.83% (active); in test [4], 43.2%; in test [5], 55.6%; in test [6], 15%. In addition, the values for the growth in test [7] and in test [8] were 84.1% and 46.8%, respectively.

As to `CC1=C(C(=O)Nc2ccc(F)cc2)C(c2ccc(C)cc2)C2=C(CC(C)(C)CC2=O)N1` (configuration not stated), the growth in test [1] was 85.2%; in test [2], 97.2%; in test [3] it was 94.9%; in test [4] it was 81.9%; in test [5] it was 91.1%; in test [6], 96.3%. Also, the values for the growth in test [7] and in test [8] were 107% and 102%, respectively.

Take `FC(F)(F)c1ccc(/C=N/Nc2nnc3n2N=C(c2ccc(Cl)cc2)CS3)cc1`: the growth in test [1] is 65.5%; in test [2], 58.2%; in test [3], 70.8%; in test [4] it was 77.6%; in test [5], 61.2%; in test [6], 32.8%. Besides, the growth in test [7] is 98.7%; in test [8], 76.9%.

As for `CSC(=S)N/N=C(\C)c1ccccn1`, the growth in test [1] is 21.8%; in test [2] it was 28.8%; in test [3], 35.8%; in test [4], 29.5%; in test [5], 7.66% (active); in test [6], 9.68% (active). Also, the figures for the growth in test [7] and in test [8] were 28% and 19.9%, respectively.

In the case of `Cc1ccc2nc(CN(CCN(Cc3nc4ccc(C)cc4[nH]3)Cc3nc4ccc(C)cc4[nH]3)Cc3nc4ccc(C)cc4[nH]3)[nH]c2c1`, the growth is -93% (active) in test [1]; -98.2% (active) in test [2]; -92.6% (active) in test [3]; -85.9% (active) in test [4]; -95% (active) in test [5]; -96.3% (active) in test [6]. The growth is -65% (active) in test [7] and -95.9% (active) in test [8].

As to `O=C(Nc1cnc(C(F)(F)F)cn1)c1cc(Cl)ccc1O`, the growth in test [1] is -13.2% (active); in test [2], -21.3% (active); in test [3] it was 5.89% (active); in test [4], 10.9%; in test [5] it was 6.48% (active); in test [6], 1.13% (active). The growth is 14.6% in test [7] and 3.91% (active) in test [8].

In the case of `CCCCCCCCCCC(C(O)c1ccccc1)N1CCCCC1` (configuration not stated), the growth in test [1] was -33.7% (active); in test [2] it was 79.7%; in test [3], -54.3% (active); in test [4], -30.8% (active); in test [5] it was -65.4% (active); in test [6] it was 14.7%. Besides, the growth in test [7] was 49.1%; in test [8], 8.17% (active).

(Values after PubChem BioAssay (NCI).)
